Measured potencies and affinities stand elsewhere. Activity calls are given as the source filed them.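 How the source made its calls: active means a dose-response curve fit returns a half-maximal inhibitory concentration, extrapolated values included; inactive means the fit returns no such concentration.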 Residues, ends and D or L forms follow the SMILES beside them.
Target: HMG-CoA reductase [Enterococcus faecalis] (UniProt Q9FD70)
Assay: inhibitors of E. faecalis class II HMGR, confirmation, biochemical, Enterococcus faecalis (AID 1233)
Details: purified E. faecalis HMGR, NADPH absorbance 340 nm kinetics; series mostly up to 100 µM

| SMILES | outcome |
| --- | --- |
| CC(C)Oc1cccc(NC(=O)c2cccn(Cc3ccc4c(c3)OC(F)(F)O4)c2=O)c1 | inactive |
| COc1ccc(NC(=O)c2c(C)nn(Cc3ccccc3Cl)c2Cl)cc1Cl | inactive |
| CCN(CCNc1ccc([N+](=O)[O-])c2cccnc12)S(=O)(=O)c1ccccc1 | inactive |
| CCN1CCN(C(=O)Cc2ccccc2OC)CC1 | inactive |
| CCc1ccc(NC(=O)C(C)OC(=O)c2c(C)nn(Cc3ccccc3)c2Cl)cc1 (stereo unspecified) | inactive |
| COc1ccc(CCn2c(O)c(C=NCCCn3ccnc3)c(=O)[nH]c2=O)cc1OC | inactive |
| Cc1c(P(=S)(c2ccccc2)c2ccccc2)[n+]2ccccc2n1C | inactive |
| CCCn1cc(C(=O)O)cn1 | inactive |
| OC(Cn1c2ccccc2c2ccccc21)C[n+]1cccc2ccccc21 (stereo unspecified) | inactive |
| CCCCC(CC)CNCC(O)c1ccccc1 (stereo unspecified) | inactive |
| COc1ccc(C(=O)C2CCCN(Cc3cnc(C)s3)C2)c(OC)c1 (stereo unspecified) | inactive |
| COc1ccc(C[C@@H]2c3cc(O)c(OC)cc3CCN2C)cc1O | inactive |
| CC(C)C[C@H](NC(=O)[C@@H]1CCCN1C(=O)[C@@H](N)Cc1ccc(O)cc1)C(=O)NCC(N)=O (H-YPLG-NH2) | inactive |
| O=C(O)[C@@H]1C[C@H]1[C@@H](NP(=O)(c1ccccc1)c1ccccc1)c1ccccc1 | inactive |
| CC1(C)C(C(=O)NCc2ccco2)C1(C)C | inactive |
| O=[N+]([O-])/C(Cl)=C1\NCCN1Cc1ccc(Cl)nc1 | inactive |

From PubChem BioAssay AID1233 (SRMLSC, 2008)
